According to PubChem BioAssay AID624169 (The Scripps Research Institute Molecular Screening Center, 2012):
Out of some 360,000 compounds screened, about 2,400 (0.67%) were called active.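 The calls were made as follows: active = activation above a run cutoff, the mean activation of all tested compounds plus 3 SD (cut at about 14% in these data); inactive = the rest.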 For the sample, actives were picked, then their nearest neighbours and some compounds at random.

These compounds were tested against 5-hydroxytryptamine receptor 2A (Mus musculus) (UniProt P35363) (assay: mouse Htr2a agonists via beta-arrestin recruitment, primary screen, cell-based, luminescence (AID 624169;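 also: 0% = plate median of compound wells and 100% = 30 µM serotonin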)). Settings: CHO-K1 mHTR2A beta-arrestin complementation, at 7.6 µM, stronger effect = higher value, percent of 30 µM serotonin response.
5-hydroxytryptamine receptor 2A (Mus musculus), sequence (P35363 whole entry, looked up): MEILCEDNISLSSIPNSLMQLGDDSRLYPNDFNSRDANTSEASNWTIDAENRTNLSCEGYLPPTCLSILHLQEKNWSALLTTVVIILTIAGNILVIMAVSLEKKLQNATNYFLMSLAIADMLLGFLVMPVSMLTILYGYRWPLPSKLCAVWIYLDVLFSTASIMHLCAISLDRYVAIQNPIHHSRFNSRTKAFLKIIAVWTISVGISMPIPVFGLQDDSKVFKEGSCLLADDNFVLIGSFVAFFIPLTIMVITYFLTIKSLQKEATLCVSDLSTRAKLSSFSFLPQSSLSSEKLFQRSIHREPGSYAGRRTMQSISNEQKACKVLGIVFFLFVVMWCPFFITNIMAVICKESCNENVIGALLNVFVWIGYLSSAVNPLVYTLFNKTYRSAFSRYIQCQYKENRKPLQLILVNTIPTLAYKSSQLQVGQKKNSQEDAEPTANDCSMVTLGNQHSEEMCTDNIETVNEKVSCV

activation, inactive:
O=C(NCc1ccccc1Cl)C1CCN(S(=O)(=O)c2cccc3nonc23)CC1 0.64%
CCc1ccccc1NC(=O)CCOc1ccccc1 1.35%
Cc1ccc(OCCC(=O)OCC(=O)N2c3ccccc3NC(=O)C2(C)C)cc1 -2.36%
Cc1ccc(CN2CC(N3CCC(Cc4ccccc4)CC3)CS2(=O)=O)cc1 (centres undefined) -4.23%
CC(C)(C)NC(=O)C(=O)NCc1ccncc1 -5.23%
C/C(CC(=O)NCc1ccc(Cl)cc1)=N\NC(=O)COc1ccc(C)cc1Br -5.06%
CC1CCN(C(=O)COC(=O)c2cc(S(=O)(=O)N3CCOCC3)ccc2Cl)CC1 -1.57%
CC(C(=O)N(C)CC(=O)Nc1ccccc1C(F)(F)F)N1C(=O)c2ccccc2C1=O (centres undefined) -1.36%
CC(=O)Nc1cc(-c2ccccc2F)cn2c(-c3cccc(C(F)(F)F)c3)cnc12 1.96%
COc1cc2ccc(C(C)=O)c(O)c2cc1OC -4.06%
C=CCn1c(CCNC(=O)c2cccs2)n[nH]c1=S 4%
CCCNC(=O)CCn1nc(-c2ccccc2)c2ccccc2c1=O 5.25%
O=C(c1cc2ccccc2o1)N1CCN(Cc2ccccc2)CC1 -4.53%
Cc1ccc2[nH]cc(CCCN3C(=O)c4ccccc4C3=O)c2c1 -2.51%
O=S(=O)(Nc1cccc(-c2ccc(N3CCOCC3)nn2)c1)c1ccc(Cl)c(Cl)c1 -3.29%
O=C(CCS(=O)(=O)c1cccc2nsnc12)N1CCN(c2ccccc2F)CC1 4.25%
O=C(CSc1nnc(N2CCOCC2)n1-c1cccc(F)c1)N1CCN(c2ccccn2)CC1 -5.52%
CCc1ccc(N2CC(C(=O)Nc3ccc(S(=O)(=O)Nc4nccs4)cc3)CC2=O)cc1 (centres undefined) -3.72%
Cc1cc(C=O)c(C)n1-c1ccc(NC2CCCCC2)c([N+](=O)[O-])c1 3.39%
O=C(NCc1ccccc1Cl)C1CCN(S(=O)(=O)N2CCOCC2)CC1 2.15%
COC(=O)c1ccc(S(=O)(=O)NCc2ccccc2)n1C -2.3%
Cc1ccc(C2(c3ccc(C)cc3)NC(=O)N(Cc3c(C)noc3C)C2=O)cc1 -0.69%
Cc1cccc(C(=O)N[C@H](C(=O)NCc2cccs2)C(C)C)c1 5.5%
CC(C)c1nnc(NC(=O)CCC(=O)N2CCN(c3cccc(Cl)c3)CC2)s1 10.8%
Cc1noc(C)c1COc1ccccc1C(=O)N(C)CC(=O)Nc1cccc(F)c1 -2.16%
Cn1ncc2c(N3CCCCC3)nc(NCCCO)nc21 1.52%
CCN(CCCNC(=O)CCn1c(=O)[nH]c2ccsc2c1=O)c1ccccc1 2.47%
O=C(Nc1ccc(Cl)cc1)c1csc([C@H]2C[C@H](O)[C@@H](CO)O2)n1 4.98%
CC(C)CC1C(=O)N(Cc2cn(Cc3ccco3)nn2)CCS(=O)(=O)N1Cc1ccc(-c2ccc(Cl)c(Cl)c2)cc1 (centres undefined) -3.53%
COc1ccc(CN2CC(C(=O)NCCN3CCN(c4ccccc4F)CC3)CC2=O)cc1 (centres undefined) -3.29%
C=CCNC(=O)C12CC3CC(C1)CC(C(=O)NCC=C)(C3)C2 -0.48%
O=c1[nH]nc(Cc2ccccn2)c2ccccc12 2.3%
O=C1CCC(C(=O)Nc2ccc(OC(F)F)cc2)N1 (centres undefined) 2.5%
NC(=O)c1ccc(CN2CCC(Cc3ccccc3)CC2)cc1 -5.52%
O=C(O)CN(Cc1ccco1)S(=O)(=O)c1ccc(F)cc1 -0.4%
CC1CCCC(NC(=O)c2cc(-c3ccncc3)nc3ccccc23)C1C (centres undefined) -0.93%
CCCC(=O)N1c2ccc(-c3csc(N)n3)cc2CC1C (centres undefined) 1.22%
COCc1cc(C(C)=O)ccc1OC 2.94%
O=C(NNc1cc(Cl)cc(Cl)c1)c1c(F)cccc1Cl 1.49%
Cc1cc(NC(=O)CSCc2ccccc2C)no1 -1.07%
Nc1c(C(=O)O)cnn1-c1ccccc1 2.02%
Cn1c(=NC(=O)c2cnccn2)sc2ccccc21 -2.18%
Nc1c(N(CCO)C(=O)C2CCCCC2)c(=O)[nH]c(=O)n1Cc1ccccc1 -0.82%
COCCCn1cc(CN2CC(N(C)C)CS2(=O)=O)nn1 (centres undefined) 5.48%
O=C(NCc1ccco1)c1cnn2c(C(F)(F)F)cc(-c3ccco3)nc12 0.02%
CCn1c(SCC(=O)N/N=C/c2ccccc2OCC(=O)O)nnc1-c1ccc(C(C)(C)C)cc1 6.89%
COC(=O)c1ccc(CN2C(=O)C(Cc3ccccc3)ON=C2c2ncccc2C)o1 (centres undefined) 0.18%
O=C(c1ccncc1)N1CCN(S(=O)(=O)c2cc(C(F)(F)F)cc(C(F)(F)F)c2)CC1 -5.52%
O=C(OCC(=O)N1CCOCC1)c1ccc(N2CCOCC2)c([N+](=O)[O-])c1 -5.4%
CN1OC[C@@H]2CN[C@H](c3ccc(-c4ccccc4)cc3)C[C@@H]21 -5.82%
CC(C)NS(=O)(=O)c1ccc(NC(=O)C2CCCCC2)cc1 -5.58%
Cc1ccc(S(=O)(=O)C2C(=O)NC3(C)CC2c2ccccc2O3)cc1 (centres undefined) -3.98%
CCC(C)N1CC(=O)N2Cc3[nH]c4ccccc4c3C[C@H]2C1=O (some centres undefined) -3.21%
CN[C@H]1C[C@H]2c3cc(Oc4ccccc4C)ccc3CCN2C(=O)[C@H]1[C@H](C)O 0.5%
Cc1cccc(CN2CCN(C3CN(Cc4cn(Cc5ccccc5F)nn4)S(=O)(=O)C3)CC2)c1 (centres undefined) 7.98%
CCc1ccc2nc(Nc3ncc(C(C)=O)c(C)n3)nc(C)c2c1 -1.39%
COC(=O)c1ccccc1OCC(=O)N1CCN(c2ccc(Cl)cc2)CC1 3.93%
CC(=O)c1ccc(OCC(O)CN2CCN(S(=O)(=O)c3cccc(Br)c3)CC2)cc1 (centres undefined) 1.8%
O=C(NNS(=O)(=O)c1ccccc1C(F)(F)F)c1cc2ncc(C(F)(F)F)cc2s1 2.01%

activation, active:
CC(C)Oc1ccccc1C(=O)NC(CO)C(=O)O (centres undefined) 21.6%
FC(F)(F)COc1nc(N2CCCCC2)nc(N2CCNCC2)n1 25.4%
COc1ccc2[nH]cc(CCN3C(=O)c4ccc(C(=O)O)cc4C3=O)c2c1 19.3%
CCCCNc1c(-c2cccc(Sc3ccc(OC)cc3)c2)nc2ccccn12 23.6%
CCCN(CCc1ccccc1)C1CCc2c(O)cccc2C1 (centres undefined) 50.6%
Nc1cc(C(=O)N2CCN(c3ccccc3Cl)CC2)ccc1N1CC2CC(C1)c1cccc(=O)n1C2 (centres undefined) 17.7%
Cc1ccccc1CSCC(=O)NC(=O)NC(C)(C)C 19.9%
O=C(COC(=O)c1cc(S(=O)(=O)N2CCOCC2)ccc1F)NC1CC1 20.8%
CC(=O)N1c2ccc(S(=O)(=O)N3CCC(C(=O)NC4CCCCC4C)CC3)cc2CC1C (centres undefined) 15.7%
Cc1ccc(NC(=O)CSc2nnc(COc3ccccc3C)o2)cc1 40.1%
CCOC(=O)c1ccc(NC(=O)Cn2cnc3cc(C)c(C)cc32)cc1 17.4%
CNCC(O)c1ccc(O)c(O)c1 (centres undefined) 26.5%
Cn1c2c(c(=O)n(C)c1=O)C(c1ccc(O)cc1)Nc1ccccc1O2 (centres undefined) 27%
CCCCC(CC)CNC(=O)CCCCn1c(=O)[nH]c2ccsc2c1=O (centres undefined) 15.6%
Cc1cccc(CN2CCN(C3CN(Cc4cn(Cc5cc(C)cc(C)c5)nn4)S(=O)(=O)C3)CC2)c1 (centres undefined) 19.3%
